Assay results: PubChem BioAssay AID1159580 (chemical genetic matrix, 2015)
In all, about 5,500 compounds went through this assay and about 2,000 (36%) were called active. Another 18% or so got no clear call; they are omitted. Rule as the data show it: active = normalized growth mostly below about 0.91 (no sharp cut-off); inconclusive = no clear call, values can overlap the other calls; inactive = mostly above about 0.92. This is one part of the list.

Test: chemical genetic growth profiling, strain panel (AID 1159580);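 also: tested at 20 µM; growth read once vehicle control cultures reached saturation at 30 °C; 1 = growth at the plate median or of vehicle wells; lower values mean less growth of the strain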
Conditions: S. cerevisiae deletion strains, growth OD

Measured: normalized growth

Clc1ccc(CO/N=C(/Cn2ccnc2)c2ccc(Cl)cc2Cl)c(Cl)c1
active: locus YAL021C, strain ccr4, active compounds read low 0.0719 | locus YAL026C, strain drs2, active compounds read low 0.066 | locus YAL030W, strain snc1, active compounds read low 0.062 | locus YBL061C, strain skt5, active compounds read low 0.0675 | locus YBR009C, strain hhf1, active compounds read low 0.0713 | locus YBR023C, strain chs3, active compounds read low 0.0703 | locus YBR171W, strain sec66, active compounds read low 0.084 | locus YBR231C, strain swc5, active compounds read low 0.0712 | locus YBR279W, strain paf1, active compounds read low 0.0663 | locus YCL011C, strain gbp2, active compounds read low 0.0641 | locus YCL016C, strain dcc1, active compounds read low 0.0718 | locus YCL069W, strain vba3, active compounds read low 0.0674 | locus YCR088W, strain abp1, active compounds read low 0.0653 | locus YDL005C, strain med2, active compounds read low 0.0803 | locus YDL040C, strain nat1, active compounds read low 0.0648 | locus YDR001C, strain nth1, active compounds read low 0.0642 | locus YDR069C, strain doa4, active compounds read low 0.07 | locus YDR137W, strain rgp1, active compounds read low 0.106 | locus YDR159W, strain sac3, active compounds read low 0.103 | locus YDR195W, strain ref2 0.146 | locus YDR297W, strain sur2, active compounds read low 0.0626 | locus YDR334W, strain swr1, active compounds read low 0.0671 | locus YDR335W, strain msn5, active compounds read low 0.0633 | locus YDR392W, strain spt3, active compounds read low 0.0807 | locus YEL003W, strain gim4, active compounds read low 0.0579 | locus YEL037C, strain rad23, active compounds read low 0.0606 | locus YEL061C, strain CIN8 (second series), active compounds read low 0.0642 | locus YER015W, strain faa2, active compounds read low 0.0705 | locus YER016W, strain bim1, active compounds read low 0.0699 | locus YER111C, strain swi4, active compounds read low 0.0753 | locus YER155C, strain BEM2 (second series), active compounds read low 0.104 | locus YFR010W, strain ubp6, active compounds read low 0.0725 | locus YGL167C, strain pmr1, active compounds read low 0.0799 | locus YGL173C, strain kem1, active compounds read low 0.0926 | locus YGL227W, strain vid30, active compounds read low 0.067 | locus YGL240W, strain doc1, active compounds read low 0.108 | locus YGL253W, strain hxk2, active compounds read low 0.0581 | locus YHR013C, strain ard1, active compounds read low 0.111 | locus YHR027C, strain rpn1, active compounds read low 0.0678 | locus YHR030C, strain SLT2, active compounds read low 0.11 | locus YHR079C, strain IRE1, active compounds read low 0.138 | locus YHR142W, strain chs7, active compounds read low 0.0783 | locus YJL092W, strain hpr5, active compounds read low 0.0639 | locus YJL095W, strain BCK1 (second series), active compounds read low 0.0624 | locus YJL095W, strain BCK1, active compounds read low 0.119 | locus YJL115W, strain asf1, active compounds read low 0.076 | locus YJL129C, strain trk1, active compounds read low 0.0899 | locus YJL154C, strain vps35, active compounds read low 0.0641 | locus YJL164C, strain tpk1, active compounds read low 0.0663 | locus YJL166W, strain qcr8, active compounds read low 0.0665 | locus YJL187C, strain SWE1, active compounds read low 0.0662 | locus YJR066W, strain TOR1, active compounds read low 0.016 | locus YKL160W, strain elf1, active compounds read low 0.0739 | locus YKR026C, strain gcn3, active compounds read low 0.0685 | locus YKR091W, strain srl3, active compounds read low 0.0651 | locus YLL001W, strain dnm1, active compounds read low 0.0676 | locus YLL026W, active compounds read low 0.0627 | locus YLL041C, strain sdh2, active compounds read low 0.0619 | locus YLR027C, strain aat2, active compounds read low 0.0637 | locus YLR113W, strain HOG1, active compounds read low 0.138 | locus YLR221C, strain rsa3, active compounds read low 0.0614 | locus YLR258W, strain gsy2, active compounds read low 0.0647 | locus YLR262C, strain YPT6 (second series), active compounds read low 0.0952 | locus YLR320W, strain mms22, active compounds read low 0.0852 | locus YLR342W, strain FKS1, active compounds read low 0.0731 | locus YLR357W, strain rsc2, active compounds read low 0.13 | locus YLR370C, strain arc18, active compounds read low 0.0687 | locus YLR384C, strain iki3, active compounds read low 0.0679 | locus YML120C, strain ndi1, active compounds read low 0.0632 | locus YMR058W, strain fet3, active compounds read low 0.0659 | locus YMR125W, strain sto1, active compounds read low 0.0799 | locus YMR129W, active compounds read low 0.0624 | locus YMR205C, strain PFK2, active compounds read low 0.104 | locus YMR231W, strain pep5, active compounds read low 0.205 | locus YNL071W, strain lat1, active compounds read low 0.0653 | locus YNL183C, strain NPR1, active compounds read low 0.0338 | locus YNL209W, strain ssb2, active compounds read low 0.0716 | locus YNL248C, strain rpa49, active compounds read low 0.0816 | locus YNL322C, strain KRE1 (second series), active compounds read low 0.0683 | locus YNR049C, strain mso1, active compounds read low 0.0594 | locus YOR001W, strain rrp6, active compounds read low 0.0749 | locus YOR070C, strain gyp1, active compounds read low 0.0664 | locus YOR080W, strain dia2, active compounds read low 0.0735 | locus YOR083W, strain WHI5, active compounds read low 0.0763 | locus YOR106W, strain vam3, active compounds read low 0.0782 | locus YOR231W, strain MKK1, active compounds read low 0.116 | locus YOR265W, strain rbl2, active compounds read low 0.0668 | locus YOR270C, strain vph1, active compounds read low 0.112 | locus YOR290C, strain snf2, active compounds read low 0.0669 | locus YPL051W, strain arl3, active compounds read low 0.0756 | locus YPL078C, strain atp4, active compounds read low 0.08 | locus YPL106C, strain sse1, active compounds read low 0.105 | locus YPL240C, strain hsp82, active compounds read low 0.0633 | locus YPL256C, strain CLN2, active compounds read low 0.139
